From PubChem BioAssay (NCI)
Compounds without any hit were thinned out: in the full panel of roughly 83,000, 20% have a hit.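 Values shown are percent growth following 48 h exposure of cells in 96-well plates to a single concentration of compound; below 10 was considered active.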 Active and inactive are the calls of the source.

Key:
Test in all cases: NCI-60 one-dose screen, 48 h (100 = growth as untreated, 0 = no growth, -100 = all killed)
Conditions in all cases: 10 µM unless noted
[1] = test system: DU-145 prostate
[2] = test system: K-562 leukemia
[3] = test system: MALME-3M melanoma
[4] = test system: MDA-MB-231 breast
[5] = test system: RXF 393 renal
[6] = test system: SF-268 CNS
[7] = test system: SF-295 CNS
[8] = test system: SF-539 CNS
[9] = test system: UACC-257 melanoma
[10] = test system: M14 melanoma
[11] = test system: HCT-15 colon
[12] = test system: HT29 colon
[13] = test system: SNB-75 CNS
[14] = test system: SNB-19 CNS
[15] = test system: U251 CNS
[16] = test system: PC-3 prostate
[17] = test system: UACC-62 melanoma
[18] = test system: LOX IMVI melanoma
[19] = test system: SK-MEL-28 melanoma
[20] = test system: SK-MEL-5 melanoma

Measured: growth

c1ccc2cc(-c3n(Cc4ccc5ccccc5n4)c4ccccc4[n+]3Cc3ccc4ccccc4n3)ccc2c1
active: [2] -6.05% | [3] -32.9% | [4] -21% | [5] -18.8% | [6] -3.09% | [7] -13.7% | [8] 0.28% | [9] -14.2% | [10] -8.82% | [12] -31.7% | [13] -32.8% | [14] 6.22% | [15] -7.46% | [16] 0.461% | [17] -60.6% | [18] -85.8% | [19] -24.2%
inactive: [1] 13.3% | [11] 18.8%

CN1CCC(OC2c3ccccc3CCc3ccccc32)CC1
inactive: [1] 107% | [2] 96.8% | [3] 102% | [4] 74.8% | [5] 89.2% | [6] 89.5% | [7] 88.6% | [8] 102% | [9] 92.6% | [10] 103% | [11] 98.8% | [12] 90.1% | [13] 65.7% | [14] 99.2% | [15] 92.5% | [16] 78.3% | [17] 98.4% | [18] 91.1% | [19] 94.2%

O=C1OCC2=C1C(c1ccc3c(c1)OCO3)CC(=O)N2c1cccc(Cl)c1 (configuration not stated)
inactive: [1] 107% | [2] 102% | [3] 88.4% | [4] 101% | [5] 96.5% | [6] 110% | [7] 96% | [8] 104% | [9] 104% | [10] 121% | [11] 101% | [12] 97.5% | [13] 80.7% | [14] 93% | [15] 99.9% | [16] 102% | [17] 102% | [18] 98% | [19] 101%

O=C1CC(c2ccsc2)c2snc(-c3ccc(Cl)cc3)c2N1 (configuration not stated)
active: [12] 3.6% | [13] -6.98%
inactive: [1] 19.4% | [2] 16.4% | [3] 37.7% | [4] 90% | [5] 25.4% | [6] 56.1% | [7] 17.1% | [8] 32.4% | [9] 50% | [10] 13.9% | [11] 21.9% | [14] 64.4% | [15] 27.7% | [20] 18.1% | [17] 30.8% | [18] 51.8% | [19] 45.4%

COc1ccccc1CNCCCCCCCCCCCCN1C(=O)c2ccc3c4c(ccc(c24)C1=O)C(=O)N(CCCCCCCCCCCCNCc1ccccc1OC)C3=O
inactive: [1] 51.2% | [2] 35.2% | [3] 97.6% | [4] 64.1% | [6] 69.4% | [7] 49.4% | [9] 113% | [10] 80.2% | [11] 77.7% | [12] 53.4% | [14] 58.1% | [20] 78.4% | [17] 105% | [18] 56.4% | [19] 81.1%
active: [5] -69.6% | [8] 1.92% | [13] -13.3% | [15] -28.6%

C[C@@H](Oc1cc(-c2cnn(C3CC4(CCNCC4)C3)c2)cnc1N)c1c(F)ccc(Cl)c1Cl
inactive: [1] 37.9% | [14] 61.6% | [15] 12.1%
active: [2] -19.9% | [3] -67.6% | [4] -54% | [5] -31.5% | [6] -24.5% | [7] -10.2% | [8] -90.7% | [9] -89.5% | [10] -75.5% | [11] 1.76% | [12] -56.6% | [13] -3.45% | [16] 6.2% | [18] -85.8% | [19] -83.4%

COc1cc(C2CC(=O)Nc3c2ccc2ccccc32)cc(Br)c1OC (configuration not stated)
inactive: [3] 27.6% | [4] 28.5% | [6] 42.5% | [9] 59.7% | [11] 27.9% | [14] 39% | [15] 18.6% | [16] 15.2% | [17] 12.1% | [18] 25.1% | [19] 43.6%
active: [1] -4.56% | [2] 6.59% | [5] -1.55% | [7] -33.7% | [8] 0.195% | [10] -15.3% | [12] -6.29% | [13] -18.6%

COc1cc(/C=C/C(=O)C2=C(/C=C/c3ccc(O)c(OC)c3)NC(=O)NC2c2ccc(O)c(OC)c2)ccc1O (configuration not stated)
inactive: [1] 111% | [2] 87% | [3] 117% | [4] 67.7% | [5] 97.1% | [6] 93.5% | [7] 93.1% | [8] 87% | [9] 85.6% | [10] 94% | [11] 97.4% | [12] 54.1% | [13] 65.8% | [14] 96.5% | [15] 86.3% | [16] 76.7% | [17] 94.2% | [18] 98.7% | [19] 103%

COc1ccc(Sc2ccc3[nH]c(=O)nc(N)c3c2)cc1
inactive: [1] 108% | [2] 100% | [3] 102% | [4] 91.5% | [5] 101% | [6] 107% | [7] 106% | [8] 105% | [9] 92% | [10] 105% | [11] 103% | [12] 106% | [13] 91.3% | [14] 94.1% | [15] 94.3% | [16] 96.9% | [17] 105% | [18] 99.7% | [19] 104%

Cc1ccccc1-c1cc(-c2ccc(Br)s2)[nH]c(=O)c1C#N
inactive: [1] 110% | [2] 90.3% | [3] 88.9% | [4] 100% | [5] 106% | [6] 104% | [7] 95.1% | [8] 112% | [9] 104% | [10] 93.6% | [11] 98.7% | [12] 112% | [13] 92.3% | [14] 103% | [15] 106% | [16] 98.9% | [17] 92.3% | [18] 94.2% | [19] 108%

Nc1nc(-c2ccnc(Cl)c2)nn1-c1nc2ccccc2s1
inactive: [1] 115% | [2] 112% | [3] 97.3% | [4] 89.5% | [5] 108% | [6] 100% | [7] 101% | [8] 98.5% | [9] 113% | [10] 101% | [11] 101% | [12] 112% | [13] 103% | [14] 98.9% | [15] 107% | [20] 106% | [17] 97% | [18] 102% | [19] 104%

O=C(COc1cccc(/C=C2\COc3ccccc3C2=O)c1)c1ccccc1
inactive: [1] 101% | [2] 17.1% | [3] 90% | [4] 83.8% | [5] 69.5% | [6] 88.7% | [7] 115% | [8] 90.4% | [9] 72.9% | [10] 60.9% | [11] 33.1% | [12] 41.2% | [13] 71% | [14] 100% | [15] 60.9% | [20] 47.7% | [17] 59.4% | [18] 23.7% | [19] 97.2%

Cc1cc(=O)c2c(C)ccc(C)c2[nH]1
inactive: [1] 115% | [2] 109% | [3] 102% | [4] 99.3% | [5] 90.7% | [6] 96.8% | [7] 91.4% | [8] 107% | [9] 80.5% | [10] 97.8% | [11] 101% | [12] 111% | [13] 101% | [14] 99.8% | [15] 100% | [20] 110% | [17] 96.4% | [18] 97.7% | [19] 109%

C[C@@H](Oc1cc(-c2cnn(C3CC4(CNC4)C3)c2)cnc1N)c1c(Cl)ccc(F)c1Cl
inactive: [1] 46.6% | [3] 48.5% | [4] 37.9% | [5] 21.7% | [6] 39.6% | [7] 24.5% | [8] 28.9% | [10] 30.2% | [11] 35.4% | [13] 25.1% | [14] 96.7% | [15] 61.8% | [16] 24.7% | [17] 53% | [18] 11.5% | [19] 58.9%
active: [2] 5.12% | [9] 8.56% | [12] -11.9%

CCOC(=O)c1[nH]c2cc(Cl)ccc2c1[C@@H](C(=O)NC(C)(C)C)N(CC)C(=O)CCCCC#Cc1cccc2c1CN(C1CCC(=O)NC1=O)C2=O (some centres not stated)
inactive: [1] 32.8% | [2] 17.5% | [6] 25% | [8] 29.6% | [9] 28.4% | [10] 16.9% | [14] 28.2% | [15] 27.8% | [17] 27.2% | [19] 29.6%
active: [3] -12.6% | [4] -50.1% | [5] -1.34% | [7] -5.32% | [11] -2.23% | [12] 8.65% | [13] 0.961% | [20] -53.4% | [18] 8.52%

Cc1cccc2c(=O)c3c(sc12)c(NCCNCCO)nc1ccccc13
active: [2] -65.7% | [3] -42.2% | [4] -15.3% | [10] -56.4% | [11] 0.304% | [12] -55.4% | [18] -89.8%
inactive: [1] 27.3% | [5] 38.1% | [6] 56.6% | [7] 65% | [8] 50.6% | [9] 77.8% | [13] 32.8% | [14] 49.6% | [15] 13.4% | [16] 38.7% | [17] 26%
